An excerpt weighted towards active compounds, which were near 6.2% of everything screened.
HCMV inh: human cytomegalovirus inhibition; activity change, negative = inhibition, % at 57.5 µM; 410,000 compounds, 4.5% hits; HFF cells, HCMV-luciferase reporter, 72 h; active compounds read low; in the data active = activity change below about -60%; inconclusive = no clear call, values can overlap the other calls; inactive = above about -39%
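Steps: HFFs plated, 16 h 37C; compounds added; HCMV-luciferase added to MOI 1 PFU/cell; 72 h 37C; OneGlo reagent, 5 min room temperature; luminescence read, normalized to controls.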
Marburg entry inh: blocks Marburg virus binding to or entry into cells; Potency, µM (highest dose often 37.8 µM), for inactives: top-dose activity change, negative = inhibition, most hits filed as inhibitors; 300,000 compounds, 1.8% hits; AID 540276; Marburg virus pseudotyped entry inhibition, cell reporter; calls by dose curve; tested in HEK293 cells; also: potency is read from the fitted curve at half-maximal effect
FMDV inh: blocks foot and mouth disease virus; FMDV antiviral cell-based qHTS; Potency, µM (titrated, usually from 57.9 µM), for inactives: at the highest dose activity change, negative = inhibition, usual class: inhibitors; 410,000 compounds, 1.2% hits; AID 1159524; calls by dose curve; tested in HEK293T cells; also: read-out not given here; potency is read from the fitted curve at half-maximal effect; nearly all actives have a fitted effect of over 45% in size
LASV entry inh: Lassa virus entry inhibition; Lassa virus pseudotype entry inhibition, cell reporter; Potency, µM (doses to about 37.9 µM), inactives show at the highest dose activity change, negative = inhibition, hits mostly inhibitors; 300,000 compounds, 1.2% hits; AID 540256; calls by dose curve; tested in HEK293 cells; also: potency is read from the fitted curve at half-maximal effect; nearly all actives have a fitted effect of over 50% in size
Numbers without * were called inactive; ? = inconclusive; . = not tested or not shown; ! = not confirmed by another sample; [ ] = remark or other dose. % is scaled to controls: 0 for no effect and ±100 for the full control effect.

SMILES | HCMV inh | Marburg entry inh | FMDV inh | LASV entry inh
COc1ccc(CCN(C)CC(O)c2ccccc2)cc1OC (stereo not given) | -73.9* | 3.2%[46.1 µM] | -6.2% | 20.1%
O=C(NCCCc1nc2ccccc2[nH]1)c1ccco1 | 28.4 | . | 4.2% | .
COc1ccc2[nH]c(=O)c(CN(CC3CCCO3)C(=O)Nc3ccc(F)cc3)cc2c1 (stereo not given) | -31.0 | ? | 14.1µM* | 11.2µM*
FC(F)Oc1ccc(C2=Nn3c(nnc3-c3ccccc3Cl)SC2)cc1OCC1CC1 | 20.7 | . | 0.0% | .
O=C(CNC(=O)c1ccccc1Br)N/N=C/c1cc(Br)ccc1O | 33.1 | . | -17.8% | .
CN(C)S(=O)(=O)c1cccc(NC(=O)CCSc2ccc(Cl)cc2)c1 | ? | ? | 0.0% | 10µM*
CN(C)S(=O)(=O)c1cccc(NC(=O)CCNC(=O)Nc2ccccc2)c1 | -6.4 | . | 2.2% | .
Cn1c(=O)[nH]c(=O)c2c1nc(N1CCCCC1)n2CCSc1nc2ccccc2o1 | 5.4 | 3.0% | 0.0% | .
O=S(=O)(NC1CC2CCC1C2)c1ccc2c(c1)OCCO2 (stereo not given) | -10.3 | -9.2%[46.1 µM] | 68.0% | 3.7%
O=C(c1ccc(-n2cccc2)cc1)N1CCOCC1 | 62.2 | 17.8% | 19.4% | 1.2%
Cc1cccc(-c2oc3ccc(-c4ccc5c(c4)OCO5)cc3c2-c2ccc(OC3CCCCO3)cc2)c1 (stereo not given) | 24.7 | . | -6.7% | .
Cc1cc(Nc2cccc([N+](=O)[O-])c2)n2c(nc3ccccc32)c1C#N | -100.3* | 3.16µM* | ? | 6.31µM*
Nc1nc(Sc2ccc([N+](=O)[O-])c3nonc23)c2[nH]cnc2n1 | -85.0* | ? | ? | ?
Cc1ccc(C)c2nc3sc(C(=O)N4CCOCC4)c(N)c3cc12 | -38.6 | ? | 35.0% | -15.8%[46.1 µM]
O=C(CN1C(=O)C2(SCC(=O)N2c2ccc(F)c(F)c2)c2ccccc21)Nc1cccc(Cl)c1 (stereo not given) | -92.7* | . | ? | -26.7%[46.1 µM]
O=C(N/N=C/c1ccco1)c1cc(C2CC2)nc2ccccc12 | 29.5 | -35.6% | . | ?
COC(=O)CCCCCN1C(=O)NC(c2ccccc2)C(C(=O)OCc2ccccc2)=C1C (stereo not given) | -32.5 | -29.1% | 28.2µM* | ?
COc1ccc(/C=C2\CCc3ccccc3C2=O)cc1Cn1cccn1 | ? | 18.3µM* | -98.9% | ?
COc1ccc(C(=O)c2cn(Cc3ccccc3F)c3ccc(F)cc3c2=O)cc1 | ? | -4.7%[46.1 µM] | -15.5% | ?
Cc1ccc2nc(NC(=O)CSCC(=O)OCC(=O)c3ccccc3)sc2c1 | -27.9 | ? | ? | 5.8µM*
CCC1(C)NC(=O)N(/N=C/c2ccc(C)s2)C1=O (stereo not given) | -98.3* | . | 54.6% | .
CCc1ccc(NC(=O)c2ccc(F)c(S(=O)(=O)NCc3ccc(Cl)c(Cl)c3)c2)cc1 | 53.7 | . | -28.2% | ?
O=C(Nc1ccc(N2CCN(C(=O)c3ccccc3)CC2)c(Cl)c1)c1ccco1 | -32.8 | ? | -68.2% | ?
c1cc(Nc2cccc3nccnc23)c2nccnc2c1 | 1.9 | ? | -7.1% | ?
CC1(C)CC2CC(C)(CN2S(=O)(=O)c2ccc(C(=O)Nc3ccc(Cl)c(S(=O)(=O)N4CCOCC4)c3)cc2)C1 (stereo not given) | -98.5* | 3.55µM* | ? | ?
SMILES | HCMV inh | Marburg entry inh | FMDV inh | LASV entry inh
CSc1nnc(NC(=O)c2nc(S(=O)(=O)Cc3ccccc3F)ncc2Cl)s1 | -96.1* | ? | 7.08µM* | ?
Cc1ccc(OCCN2CCOCC2)cc1C | 16.2 | 26.9% | 46.3% | 28.0%
COc1ccc(NC(=O)N2CCN(c3ccc([N+](=O)[O-])cc3)CC2)cc1OC | -34.2 | ? | -28.5% | ?
COc1ccc(N2C(c3ccsc3)=Cc3cc4c(cc3C2c2c[nH]c3ccccc23)OCO4)cc1 (stereo not given) | -95.1* | . | -4.5% | .
COc1ccc(CN2CCN(Cc3ccccc3OC)CC2)cc1 | 9.3 | . | -22.6% | .
COc1ccc(CCNc2nc3ccccc3c3nc(-c4cccc(C)c4)nn23)cc1OC | 174.5 | 13.7%[46.1 µM] | 12.0% | .
COc1ccc(NC(=O)/C=C/c2ccc(S(=O)(=O)N3CCOCC3)cc2)cc1 | -18.8 | . | 0.6% | .
CN(CC(=O)NCCc1ccc(S(N)(=O)=O)cc1)Cc1ccc(Cl)cc1Cl | -86.3* | ? | ? | -17.1%
Cc1ccc2nc(-c3ccc(NC(=O)COC(=O)c4ccc(Br)o4)cc3)sc2c1 | 41.2 | ? | ? | 5.62µM*
CCCCOc1ccc(Br)cc1CSC(=N)N | -98.4* | ? | 12.6µM* | ?
CC1Cc2ccccc2N1c1ncnc(N)c1[N+](=O)[O-] (stereo not given) | -101.3* | 13.0% | ? | 10.4%
COc1cc(CNc2nnnn2C)ccc1OCc1ccc(F)cc1Cl | -25.9 | . | 0.2% | .
Cc1ccc(CN2CC(C(=O)N3CCN(c4ccccc4O)CC3)CC2=O)cc1 (stereo not given) | -27.0 | 7.0% | ? | 11.2µM*
CN1C[C@H](C(=O)N[C@]2(C)O[C@@]3(O)C4CCCN4C(=O)[C@H](Cc4ccccc4)N3C2=O)C[C@@H]2c3cccc4[nH]cc(c34)C[C@H]21 (stereo not given in full) | . | 1.12µM* | . | .
Cc1ccccc1C(OCCN(C)C)c1ccccc1 (stereo not given) | -26.9 | 12.6µM*! | -10.5% | ?
CSCCC(NC(=O)c1ccc([N+](=O)[O-])cc1Cl)C(=O)OCC(=O)NC(=O)CN1CCCC1=O (stereo not given) | -23.6 | 11.4% | -9.3% | 16.7%
COc1ccc(NC(=O)Nc2ccc3c(c2)N(C)C(=O)CS3)cc1OC | 2.6 | ? | -20.3% | -9.1%
CCCCc1c(-c2cccc(F)c2)ncn1CCc1ccccc1OC | -61.1* | . | 25.1µM* | .
CC(=O)c1c[nH]c(C(=O)NCC2CCCO2)c1 (stereo not given) | 32.3 | -1.0% | -3.4% | -4.0%
NC(=S)c1ncc(C(F)(F)F)cc1Cl | 6.0 | 15.9% | -7.8% | 0.1%
Cc1ccc(NC(=O)c2cc3ccccc3o2)nc1 | 53.0 | ? | ? | 5.01µM*
Cc1cccc(N2CCN(c3ncnc4c3cnn4-c3ccc(Cl)cc3)CC2C)c1 (stereo not given) | 1.4 | . | 31.6µM* | -0.9%[46.1 µM]
Cc1onc(-c2ccccc2Cl)c1C(=O)N(C)CC(=O)Nc1ccc(F)c(F)c1F | -15.4 | -13.0% | -14.6% | 0.9%
c1ccc(C2CCC(N3CCN(c4ccccc4)CC3)CC2)cc1 (stereo not given) | . | ? | -16.4% | 2.82µM*
Cc1ccccc1Nc1nn2c(=O)c3ccc(C(=O)NCc4cccs4)cc3nc2s1 | -18.9 | . | -3.0% | ?
FC(F)Oc1ccc(NC(=S)NC2CCSc3ccccc32)cc1 (stereo not given) | -82.3* | -28.6% | 0.0% | -23.2%
CCc1ccc(OCCCC(=O)Nc2cccc(C(=O)O)c2)cc1 | 9.4 | 0.6% | 14.8% | 10.1%
FC(F)(F)Sc1ccc(NC(=S)NCc2ccccc2)cc1 | ? | . | -14.7% | .
Cc1ccc(N(CC(=O)NC2CCCC2)C(=O)c2nsc(Cl)c2Cl)cc1 | -74.9* | -12.0%[46.1 µM] | 3.6% | 3.6%[46.1 µM]
CCN(Cc1ccccc1)C(=O)Cn1c(=O)n(-c2ccc(Cl)cc2)c(=O)c2c(C)c(C(=O)N(C)C)sc21 | -14.6 | . | -9.8% | 21.6%[46.1 µM]
